Laboratory results: PMC5540273 (PLoS ONE, 2017)

Legend:
Conditions in all cases: concentration: 1 μM, replicates: in singlicate; n = 1
[1] = system: BUB1
[2] = system: CAMK1B
[3] = system: CAMK1D
[4] = system: CAMK1G
[5] = system: CAMK1
[6] = system: CAMK2A
[7] = system: CAMK2B
[8] = system: CAMK2D
[9] = system: CAMK2G
[10] = system: CAMK4
[11] = system: CAMKK1
[12] = system: CAMKK2
[13] = system: CASK
[14] = system: T1, CDC2L1
T1 construct: gene CDK11B

[15] = system: CDC2L2
[16] = system: T2, CDC2L5
T2 construct: gene CDK13

[17] = system: T3, CDK11
T3 construct: gene CDK19

[18] = system: CDK2
[19] = system: CDK3
[20] = system: CDK4-cyclinD1
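Also: KINOMEscan kinase panel screen.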

SMILES	%Inh [1] [%]	%Inh [2] [%]	%Inh [3] [%]	%Inh [4] [%]	%Inh [5] [%]	%Inh [6] [%]	%Inh [7] [%]	%Inh [8] [%]	%Inh [9] [%]	%Inh [10] [%]	%Inh [11] [%]	%Inh [12] [%]	%Inh [13] [%]	%Inh [14] [%]	%Inh [15] [%]	%Inh [16] [%]	%Inh [17] [%]	%Inh [18] [%]	%Inh [19] [%]	%Inh [20] [%]
CCCCCc1nc2c(N)ncnc2n1CCCCC [SKF-97255]	0	0	0	15	0	0	0	6	0	21	0	0	25	0	0	0	10	0	9	0
Cc1nnc(-c2ccc3occ(-c4ccc(C(C)O)cc4)c3c2)o1 (centres unmarked)	9	0	0	0	12	3	0	6	11	0	12	14	4	1	4	22	0	5	4	0
CNc1ncnc2[nH]ncc12 [SKF-18355]	20	0	0	0	0	0	0	0	0	0	0	0	22	0	0	0	0	0	12	0
CC(C)Oc1ccc2c(-c3ccnc(Nc4ccc(N5CCN(C)CC5)cc4)n3)cnn2n1 [GW696155]	99.4	96.3	97.8	56	71	44	31	54	48	0	40	44	23	63	51	0	19	0	17	94.4
Cc1cn2c(=O)cc(N3CCOCC3)nc2n1Cc1cccc(Cl)c1Cl [GSK2334006]	4	40	14	30	12	0	0	10	32	0	30	32	20	0	6	0	11	17	25	0
CC(C)(C)n1cnc2c(N)ncnc21 [SKF-97359]	52	63	1	0	0	0	0	0	0	0	0	0	0	0	0	0	0	0	0	21
CN(C(=O)c1ccc(-c2cc(-c3c[nH]nc3-c3ccccn3)ccn2)cc1)C1CCOCC1 [GW810083]	0	41	20	0	0	0	0	0	17	20	12	25	0	0	0	11	52	0	0	31
Cn1cc(-c2ccc3c(c2)CCN3C(=O)Cc2ccccc2Cl)c2c(N)ncnc21 [GSK2608885]	25	33	22	13	44	0	0	17	34	0	25	28	0	0	14	0	0	0	0	0
CSc1ccc(-c2cc3ncnc(SCC(=O)O)c3s2)cc1	24	0	0	0	0	0	0	0	0	3	44	45	0	7	0	0	0	0	40	0
Cc1ccc(C(=O)NCC(N)=O)cc1-n1c(C)cc(OCc2ccc(F)cc2F)c(Br)c1=O	0	10	36	0	44	9	1	0	0	26	3	0	0	7	20	0	0	0	0	0
